Data on 40 molecules can be found in PubChem BioAssay (NCATS).

Calls of active or inactive are those of the source. Calls come from the whole dose curve; as a rule, active = well fitted inhibition curve with a large enough effect; inconclusive = small, poorly fitted or top-dose-only effect; inactive = no such curve, though single readings can be large or run the other way.

This experiment is described as follows: qHTS assay for measurement of the activity of small molecule inhibitors on Zika virus induced Caspase-3 activity in human astrocytoma cells (AID 1224859). Particulars: SNB-19 ZIKV-induced caspase-3/7, luminescence, 6 h; series mostly up to 45.7 µM. The source says:
National Center for Advancing Translational Sciences [NCATS]
Johns Hopkins University School of Medicine
Increase in the Caspase-3 activity indicates an activation of apoptosis cell death pathway caused by Zika virus infection in certain types of neuronal cells including human neural progenitor cells (hNPCs), astrocytes, and astrocytoma cell line (SNB-19). This cell-based caspase-3 activity assay measures the increased caspase-3 activity in the astrocytoma cell line (SNB-19) after a 6-hour Zika virus infection with a luminescence readout. A decrease in the luminescence signal in this assay by small molecule treatment indicates an inhibitory effect of that small molecule on the Zika virus induced caspase-3 activity that may correlate with its effect on reduction of Zika virus caused cell death.
The medium for SNB-19 cells is composed of RPMI 1640 (ATCC, Cat.# 30-2001), 10% fetal bovine serum (FBS) (GE healthcare Life Sciences, Cat.# SH30071.03), and 1% Pen/Strep (Gibco, Cat.# 15140-122). A Caspase-Glo 3/7 assay kit (catalog number G8092; Promega, Madison, WI) was used to detect caspase-3 activity induced by Zika virus infection in human cells. The reagent mixture was reconstituted as described in the protocol from the manufacturer. Polystyrene tissue culture treated and PDL coated white plates were obtained from Greiner Bio-One (Monroe, NC). Cells were seeded in 384- or 1536-well assay plates and cultured at 37 C with 5% CO2 for 16 to 20 hours. The typical cell seeding density in the 1536-well plate assay is 250 cells/well in 3ul medium for SNB-19 cells in tissue culture treated plates. Compounds were added to cells and incubated for one hour before addition of ZIKV solution to cells (2 FFU/cell). After incubation at 37 C with 5% CO2 for 6 hours, the reagent mixture of Caspase-Glo 3/7 assay kit was added to each well, followed by incubation at room temperature for 30 minutes. The luminescence intensity of the assay plates was measured using a ViewLux plate reader (PerkinElmer). Data were normalized by using the cell-containing wells without ZIKV as a negative control (0% induction of caspase 3/7 activity) and wells containing ZIKV infected cells (Caspase-3 activity induced) as a positive control (100% induction of caspase 3 activity). The percentage inhibitions of the increased Caspase-3 activity by small molecule inhibitors were then calculated.
A general note: qHTS replaces the single test concentration by a dilution series.
In the case of `c1ccc(C(O[C@H]2CCCN(CCc3ccc4c(c3)OCO4)C2)c2ccccc2)cc1`, the outcome was inactive. Regarding `COc1ccccc1N1CCN(CC(O)COc2cc(OC)c(OC)c(OC)c2)CC1` (stereo not given), the molecule was classed as inactive. As to `O=C(O)c1ccccc1S`, the outcome was inactive. On to `Cc1ccc(O)cc1`, for which the molecule was classed as inactive. On to `CC(=O)N[C@@H](CCC(N)=O)C(=O)O`, for which the outcome was inactive. As to `O=C(O)CNC(=O)CNC(=O)CNC(=O)CSC(=O)c1ccccc1`, the result was inactive.

`CN(C)CCOC(c1ccccc1)c1ccc(Br)cc1` (stereo not given): the outcome was inactive. On to `Cc1ccc(C(=O)Oc2ccc(C(O)CNC(C)(C)C)cc2OC(=O)c2ccc(C)cc2)cc1` (stereo not given), for which the molecule was classed as inactive. For the molecule `NS(=O)(=O)c1ccc(N2CCCCS2(=O)=O)cc1`, the outcome was inactive.

As for `CC[C@@]1(O)C(=O)OCc2c1cc1n(c2=O)Cc2c-1nc1ccccc1c2/C=N/OC(C)(C)C`, the result was inactive.

On to `CCOC(=O)c1ccc(O)c(O)c1`, for which the molecule was classed as inactive. Turning to `COc1ccc2c(c1)c(CC(=O)OC/C=C(\C)CC/C=C(\C)CCC=C(C)C)c(C)n2C(=O)c1ccc(Cl)cc1`, the outcome was inactive. For `CCCCOCCOC(=O)c1cccnc1` the value was “inactive”; for `COC(=O)c1ccc(NC(C)=O)cc1OC`, “inactive”. The same measure for `CCCCCCCCCCCCCCCC[n+]1ccccc1`: “inactive”; for `Cc1ccc(CCn2c3c(c4cc(Cl)ccc42)CN(C)CC3)cn1`: “inactive”; for `CN1N=C(C(N)=O)CCC1=O`: “inactive”. On to `COc1ccc(CCC(C)=O)cc1`, for which the result was inactive. On to `O=C1CC(c2ccc(Cl)cc2)CC(=O)N1`, for which the outcome was inactive. Consider `N[C@@H](Cn1ccc(=O)c(O)c1)C(=O)O`, for which the outcome was inactive. On to `Cc1ccc(-c2ccccc2C#N)cc1`, for which the outcome was inactive.

In the case of `CCCCCCCCCCCC[N+](C)(C)Cc1ccccc1`, the molecule was classed as inactive. For `CN(C)CCN(Cc1ccsc1)c1ccccn1` the value was “inactive”. On to `Cc1cnc(NS(=O)(=O)c2ccc(N)cc2)nc1`, for which the call was inactive. The same measure for `CN1C(=O)c2ccccc2C1=O`: “inactive”; for `CCCCCCCCCCCCCCCCCCN(C)C`: “inactive”. Consider `O=C1NC(c2ccccc2)(c2ccccc2)C(=O)N1COP(=O)(O)O`, for which the outcome was inactive. Consider `CC(C)Cc1ccc(C(C)C(=O)OCc2ccccn2)cc1` (stereo not given), for which the molecule was classed as inactive.

As to `O=C(NO)c1ccccc1`, the molecule was called inactive. For `CCCCCCOC(=O)NC(=N)c1ccc(NCc2nc3cc(C(=O)N(CCC(=O)OCC)c4ccccn4)ccc3n2C)cc1`, the call was inactive. With `Cc1ccc(C(=O)C(=O)O)cc1C`, the molecule was classed as inactive.

For `C[N+](C)(CCOc1ccccc1)Cc1cccs1`, the molecule was classed as inactive.

Take `CCN1CCCC1CN` (stereo not given): the call was inactive. For `CCCN(CCC)C(=O)C(CCC(=O)OCCCN1CCN(CCOC(=O)Cc2c(C)n(C(=O)c3ccc(Cl)cc3)c3ccc(OC)cc23)CC1)NC(=O)c1ccccc1` (stereo not given), the molecule was called inactive. For `Cc1onc(-c2c(Cl)cccc2Cl)c1C(=O)Cl` the value was “inactive”; for `O=C1[C@@H]2[C@H]3CC[C@H](C3)[C@@H]2C(=O)N1CCCCN1CCN(c2ncccn2)CC1`, “inactive”; for `Cc1cc(CCCOc2c(C)cc(-c3noc(C(F)(F)F)n3)cc2C)on1`, “inactive”. With `O=C(C1CCCCC1)N1CC(=O)N2CCCc3ccccc3C2C1` (stereo not given), the molecule was called inactive. For the molecule `CN(C)c1cc2c(Nc3ccc4c(cnn4Cc4ccccc4)c3)ncnc2cn1`, the molecule was called inactive.

For the molecule `Cc1ccccc1N1CCN(CCc2nnc3n2CCCC3)CC1`, the molecule was classed as inactive.
